# Test results: the supplement of paper PMC3334620
# The full ranking holds about 33,000 sequences; the median of “E-score (-0.5 to 0.5)” is about -0.012, and the highest 2% start at about 0.29. This excerpt belongs to a sample that is enriched for the highest values.
# Molecular target: T1, Ybr033w (UniProt P38073)
# T1 sequence: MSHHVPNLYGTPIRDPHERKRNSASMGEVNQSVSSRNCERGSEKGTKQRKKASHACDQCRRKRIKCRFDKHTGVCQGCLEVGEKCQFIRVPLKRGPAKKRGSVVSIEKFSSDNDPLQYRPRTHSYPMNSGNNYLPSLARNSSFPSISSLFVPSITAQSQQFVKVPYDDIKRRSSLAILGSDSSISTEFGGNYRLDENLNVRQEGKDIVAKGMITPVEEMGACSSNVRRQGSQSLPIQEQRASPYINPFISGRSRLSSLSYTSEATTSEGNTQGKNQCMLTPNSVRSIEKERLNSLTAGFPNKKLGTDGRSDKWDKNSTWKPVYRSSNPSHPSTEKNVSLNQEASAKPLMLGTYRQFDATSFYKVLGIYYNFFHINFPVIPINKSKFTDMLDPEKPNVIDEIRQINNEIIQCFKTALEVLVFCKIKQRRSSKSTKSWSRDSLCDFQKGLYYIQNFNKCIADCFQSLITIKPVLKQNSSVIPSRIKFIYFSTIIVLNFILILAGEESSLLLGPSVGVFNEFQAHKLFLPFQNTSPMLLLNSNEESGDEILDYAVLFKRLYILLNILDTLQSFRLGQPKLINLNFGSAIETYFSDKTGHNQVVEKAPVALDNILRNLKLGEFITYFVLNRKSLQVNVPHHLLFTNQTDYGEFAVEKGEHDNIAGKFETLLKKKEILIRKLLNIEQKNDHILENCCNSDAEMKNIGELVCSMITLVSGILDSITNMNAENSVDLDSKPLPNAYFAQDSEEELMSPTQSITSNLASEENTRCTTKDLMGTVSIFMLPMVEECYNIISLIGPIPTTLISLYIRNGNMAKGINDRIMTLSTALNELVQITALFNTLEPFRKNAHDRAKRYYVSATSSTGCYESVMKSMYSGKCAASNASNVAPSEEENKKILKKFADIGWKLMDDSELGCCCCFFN
# Experiment: PBM E-score (8-mer binding enrichment) (E-score (-0.5 to 0.5)); higher = stronger / more preferred TF binding
# Conditions: protein concentration: 200 nM; construct: GST-full length
# Experimental: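 Universal 'all 10-mer' protein binding microarrays (Agilent AMADID 015681) probed with GST-tagged S. cerevisiae TFs (full-length or DBD) made by in vitro transcription/translation (PURExpress), about 100-200 nM. Bound TF was detected with fluorescent anti-GST. Each ungapped 8-mer (which stands for itself and its reverse complement) is scored by the PBM enrichment score (E-score), a modified Wilcoxon-Mann-Whitney statistic from -0.5 to +0.5, computed with the Universal PBM Analysis Suite. Scale: above 0.35 generally sequence-specific binding.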
row,Sequence,PBM E-score
1,TCTGCGCA,0.0104
2,GTCCAGAA,-0.051
3,ATTCAACG,0.114
4,CAAAGCTC,-0.212
5,CCGCTAAC,-0.0857
6,CTTAATTC,0.257
7,AATGATGT,0.17
8,ATAAATCA,0.223
9,CTGACTCA,-0.0835
10,GTGGAAGA,0.137
11,ACGTATAC,0.181
12,ATAGCGCA,0.0412
13,ATTACAGC,-0.21
14,CAAAATTC,0.308
15,ATTCGTGG,0.0347
16,ATGATAAA,0.238
17,GATCAAAA,0.296
18,TCGGAAAA,0.424
19,CACGAGTA,0.0368
20,CGGAGAAA,0.39
21,AATATCAG,0.299
22,AGTATATC,0.213
23,ACCACGAG,0.0793
24,CTTAAATA,0.114
25,AGCAGTCC,-0.182

row,Sequence,PBM E-score
1,AATTTAAT,0.319
2,GTAATGGA,0.163
3,CTACAAAG,0.0965
4,AAAAATCC,0.287
5,ATTATTAA,0.316
6,GGAAAATA,0.414
7,CACTGTTC,-0.00287
8,GCTTAATA,0.0557
9,TGGTCGAA,-0.209
10,AATCCAGA,0.295
11,GTCTGACA,0.00461
12,GCCGCTAC,-0.121
13,CTTATTTC,0.235
14,CATACAAA,0.246
15,AGTGAAAA,0.183
16,GGTTAATA,0.209
17,AAATAAGC,0.0677
18,CTATTCCC,-0.043
19,ACCTACTC,-0.0816
20,AACTAGAC,0.0442
21,GATGCTCA,-0.113
22,CGCCGCAC,-0.233
23,AGGACAAC,0.0906
24,GATATATA,0.289
25,AAATATGT,0.252

row,Sequence,PBM E-score
1,ATCTACCC,0.0482
2,ATATCTTA,0.281
3,TAATGGAA,0.184
4,GCGCTCTA,-0.159
5,ATTTCTTC,0.313
6,AAAGTTGC,0.0307
7,CTATTAAC,0.268
8,GACAGCAC,-0.00022
9,AACACTCA,0.13
10,ATTAACAG,0.0928
11,AAGTATAA,0.152
12,ATTGAGTA,0.29
13,AGGTTGAG,-0.167
14,AGCTGAAT,0.135
15,GGGATTAA,0.411
16,CCGACTCC,-0.185
17,GGACCGAA,0.061
18,AGCTTGCC,-0.231
19,AGCAGAGC,-0.0843
20,ATGGAATC,0.198
21,CCGAAGGC,-0.11
22,GTGCCACA,-0.302
23,CTCTGGCC,-0.15
24,GTTCCTAA,0.125
25,ATTCTCCA,0.175

row,Sequence,PBM E-score
1,ATCGACAC,-0.0724
2,AGACTGCA,-0.156
3,ATGCCCGA,-0.106
4,ATTCTTAA,0.0371
5,GCTTATAA,0.147
6,CGAAGAAC,0.145
7,CAATTTAA,0.27
8,ATAATTAC,0.353
9,AATACTCT,0.298
10,ACCAGGTA,-0.225
11,GGGTAAGA,-0.154
12,AGTCCAAC,-0.12
13,AAACAATA,0.196
14,CCGCCAGA,-0.0108
15,GATCGAGC,-0.00942
16,CAATTTTA,0.217
17,CCGGATCC,-0.129
18,CATATAAA,0.174
19,AAACCATG,0.0309
20,CGTAATTC,0.0565
21,AATAATTC,0.386
22,ACTGGAAC,0.072
23,CTAATATA,0.297
24,TGGGAACA,0.111
25,GAAATTAA,0.294

row,Sequence,PBM E-score
1,CGAATAGA,-0.0851
2,GTGGAAAA,0.298
3,AGGAAGAA,0.36
4,CCGGAACC,-0.16
5,ATTAAGTG,0.167
6,GATTAAAC,0.17
7,AAAGCTCT,-0.262
8,GCAAAACA,0.0364
9,AATATTTC,0.34
10,AATTAGCG,0.161
11,AATGAAAT,0.282
12,ACCGGAAA,0.151
13,CAGTAATC,-0.0846
14,AGGAAGAT,0.323
15,AGTAGATA,0.311
16,AAGGAAAT,0.185
17,CAAATCCG,0.0419
18,ATTTACAA,0.31
19,AAGCGACG,-0.285
20,ATCCATAG,-0.0877
21,AAAAGTTA,0.288
22,TAGATTCA,0.0876
23,ATAATACC,0.187
24,GTAAATTA,0.193
25,ATCTTTAA,0.299

row,Sequence,PBM E-score
1,TGGGGAAA,0.0688
2,AGATTAAT,0.284
3,AATTAAAG,0.217
4,ACAATGCC,-0.0228
5,CCATTTGC,0.0186
6,GGCTTCGA,-0.138
7,ACGTTCTA,-0.0975
8,GAATAAAA,0.207
9,AAGATAAC,0.0702
10,AATAAAAA,0.252
11,AAATTTCC,0.258
12,ATTAACCA,0.0788
13,ATCTTCCA,0.249
14,ACTATATG,0.256
15,AATTCCGA,0.296
16,ATAATATC,0.28
17,CCGGAAAG,-0.0245
18,ATACAAAG,0.298
19,CATACCCG,-0.165
20,CCGGAAAA,0.44
21,GCGCTGAA,-0.0684
22,TGGAAAAA,0.458
23,ATATCTTC,0.218
24,GGTCCGAA,-0.0173
25,TATTGCAA,0.246

row,Sequence,PBM E-score
1,ACGATAAT,0.163
2,GTGTGTTA,0.292
3,TCGGGAAA,0.253
4,GCATGATA,0.109
5,GATAAAAC,0.323
6,ATTTTTGC,0.308
7,CTAAATTC,0.204
8,AAATAAAA,0.233
9,AGAGTAAT,0.313
10,CAACCACA,0.0032
11,GATACATC,-0.0274
12,CAATAGTA,0.168
13,TTAAAGAA,0.117
14,AGTGTTGC,0.0949
15,AGGGGTAC,-0.205
16,GAGCTGTA,-0.11
17,ACCGGTCA,-0.2
18,GGATAACA,0.0661
19,AAAATGGG,-0.032
20,CTATAATA,0.156
21,AGTTGTTG,0.123
22,AGTTAATG,0.216
